# Measurements as given in PubChem BioAssay (NCI).
# The panel holds about 83,000 compounds, 20% with a hit somewhere; the sample as a whole holds those more often.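 Percent growth is the endpoint: 0 to 100 indicates growth inhibition (40 means 60% inhibition), 0 means no net growth, and negative values indicate cell death.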 Calls of active or inactive are those of the source. Rule for the calls: active = growth percent below 10; inactive = the rest.
# Tested on: HL-60(TB) leukemia
# Experiment: NCI-60 one-dose screen, 48 h (100 = growth as untreated, 0 = no growth, -100 = all killed)
# Details: 10 µM unless noted
row,Compound,growth
1,CC(C)CCC[C@@H](C)[C@H]1CCC2C3=CCn4c(=O)ccc(=O)n4C3CC[C@@]21C (stereo partly specified),-43.3% (active)
2,CC1(C)C(=O)/C(=C\c2cccnc2)C[C@]2(C)[C@H]3CC[C@@H]4[C@@H](C(=O)/C=C/c5ccncc5)CC[C@@]4(C)[C@]3(C)CC[C@@H]12,-11% (active)
3,CCOC(=O)c1[nH]cc2c1CCc1sc(Nc3ccccn3)nc1-2,75.9% (inactive)
4,COC(=O)c1c2c(n3ccccc13)C(=O)c1ccccc1C2=O,58.6% (inactive)
5,COc1ccc(S(=O)(=O)Nc2cc(Sc3cccc4cccnc34)c(O)c3ccccc23)cc1,-18.8% (active)
6,COC(=O)CCc1n(Cc2ccc3ccccc3c2)c2ccccc2[n+]1Cc1ccc2ccccc2c1,-49.1% (active)
7,COc1ccc(C(=O)NC(=O)Nc2ccc3c(c2)NC(=O)/C3=C\c2[nH]c(C)c(C(=O)O)c2C)cc1,95.2% (inactive)
8,CC(C)(C)C(=O)OCOP(=O)(OCOC(=O)C(C)(C)C)C1CC(O)N(O)C1=O (stereo unspecified),13.1% (inactive)
9,COc1cccc(N2CCN(CC(=O)N3CCN(c4nnc(-c5ccc(Cl)cc5)c(-c5ccc(Cl)cc5)n4)CC3)CC2)c1,20.6% (inactive)
10,N#Cc1c(NC(=O)c2cccs2)[n+]([O-])c2ccc(F)cc2[n+]1[O-],91.6% (inactive)
11,COc1ccc(C(=O)/C=C/c2cccnc2Nc2cc(OC)c(OC)c(OC)c2)cc1,-23.2% (active)
12,CC[C@H](Nc1nc(N)nc(N)c1Cl)c1nc2cccc(NCc3ccc(C(=O)NO)cc3)c2c(=O)n1-c1ccccc1,-34.7% (active)
13,NCCCn1c2c(c3cc(-c4ccn[nH]4)ccc3c1=O)C(=O)c1ccccc1-2,39.6% (inactive)
14,CSc1ccc(-c2ccccc(=O)c2O)cc1,-40.1% (active)
15,COc1cc(-c2cc3ncccc3c3nc(OCCN(C)C)c4cccnc4c23)cc(OC)c1OC,36.9% (inactive)
16,CCCCCCNC(=O)Oc1ccc(/C(=C(\C)c2ccccc2)c2ccc(OCCCN(C)C)cc2)cc1,78% (inactive)
17,CCN(C(=O)N1CCN(c2cc3c(cc2F)c(=O)c(C(=O)O)cn3C2CC2)CC1)c1nc(-c2ccccc2)cs1,-34% (active)
18,COC(=O)C1(CC(C)=O)NC(=S)NC(=O)C1C#N (stereo unspecified),102% (inactive)

row,Compound,growth
1,Nc1ncnc2c1ncn2C1OC(CO)C2OC21 (stereo unspecified),114% (inactive)
2,CN1CCN(C(=O)[C@@]2(C)CC[C@]3(C)CC[C@]4(C)C(=CC[C@@H]5[C@@]6(C)C/C(=C/c7ccncc7)C(=O)C(C)(C)[C@@H]6CC[C@]54C)[C@@H]3C2)CC1,-8.87% (active)
3,N#C/C(=C\c1ccc(-c2ccc(Cl)cc2)o1)c1ccc(Cl)cc1,96.1% (inactive)
4,CSc1nc2[nH]ncc2c(=O)[nH]1,114% (inactive)
5,CCCCCCCCNc1cc2c3c(c1)CCCN3CCC2,-3.66% (active)
6,COc1ccc(NC(=O)Cn2c(=O)sc3c(-c4ccc(Cl)cc4)cc(-c4ccc(Cl)cc4)nc32)cc1,80% (inactive)
7,Cc1ccc(/C=C2\COc3ccc(O)c(O)c3C2=O)cc1,-15% (active)
8,COc1cc(C(=C2O[C@@H]([C@H]3COC(C)(C)O3)[C@H]3OC(C)(C)O[C@@H]23)c2cc(OC)c(OC)c(OC)c2)cc(OC)c1OC,107% (inactive)
9,COc1cccc(C(=O)NNc2nc(Cl)nc(Cl)n2)c1,96.2% (inactive)
10,CN1CCN(c2ccc3nc(/N=C/c4ccc5sc(-c6ccc([N+](=O)[O-])cc6)nc5c4)sc3c2)CC1,109% (inactive)
11,C/C(=N\Nc1cc(C)c2cc(C)ccc2n1)c1ccccn1,-54.9% (active)
12,O=C1Nc2ccc(F)cc2/C1=C/c1nc(-c2ccc(F)cc2)n2ccccc12,103% (inactive)
13,CCCCCc1c(C)[nH]c(/C=C2\N=C(c3ccc[nH]3)C=C2Oc2ccccc2)c1C,-49.6% [100 µM] (active)
14,CC(C)(C)c1cc(-c2nc3ccc(N4CCN(CCO)CC4)cc3[nH]2)cc(C(C)(C)C)c1O,63.5% (inactive)
15,Cc1cc(C(=O)Nc2cc(Oc3ccc4nc(NC(=O)C5CC5)cn4n3)ccc2C)n(C)n1,7.21% (active)
16,Cc1ccc(NC(=O)N/C(N)=N/c2nc(=O)c3ccccc3s2)cc1,33.7% (inactive)
17,Cc1cc(O)cc(-c2c(-c3ccnc(-c4cccnc4)c3)cnn2C)c1,46% (inactive)
18,N#Cc1ccc(-n2cnc(NC(=O)[C@H]3CCN(C#N)C3)c2)cc1,-20.8% (active)
